# Tested on: T1, VPS34
# T1 construct: gene PIK3C3
# Conditions: concentration: 1 μM, replicates: in singlicate; n = 1
# 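Note: KINOMEscan kinase panel screen.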
row,Structure (SMILES),%Inh [%]
1,CC(C)(C)n1cnc2c(N)ncnc21 [SKF-97359],15
2,Cc1cccc(Cn2ccn3c(=O)cc(N4CCOCC4)nc23)c1 [GSK2297542],94.6
3,c1ccc(-c2cc(-c3c[nH]nc3-c3ccccn3)ccn2)cc1 [GW576604],18
4,O=C(Nc1cccc(-c2nn3ncccc3c2-c2ccnc(Nc3cccc(C(F)(F)F)c3)n2)c1)c1c(F)cccc1F [GSK299495],0
5,COc1cc2c(cc1OC[C@@H](O)CO)ncc1c3ccc(C#N)cc3[nH]c21,0
6,N#Cc1ccc(-c2cc(-c3c[nH]nc3-c3ccccn3)ccn2)cc1 [GW693028],0
7,Fc1ccc(-c2ncn(CCCN3CCOCC3)c2-c2ccccn2)cc1 [SB-211742],20
8,COc1ccc(Nc2nccc(N3CCC(NC(=O)Nc4cccc(C(C)=O)c4)C3)n2)cc1 (stereo not drawn) [GSK1379731],31
9,Cn1cc(-c2ccc3c(c2)CCN3C(=O)Cc2ccccc2Cl)c2c(N)ncnc21 [GSK2608885],0
10,CNc1ncnc2[nH]ncc12 [SKF-18355],30
11,Cc1cccc(-c2nc(Nc3ccc4ncsc4c3)c3ccccc3n2)n1 [GW867588],0
12,[2H]C([2H])(c1cccc(C(F)(F)F)c1C)n1ccn2c(=O)nc(N3CCOCC3)cc12 [GSK2336394],0
13,Cc1c2ccc(N(C)c3ccnc(Nc4cccc(S(N)(=O)=O)c4)n3)cc2nn1Cc1ccccc1.Cl.Cl [GW787226],0
14,O=C(c1ccc(-c2cc(-c3c[nH]nc3-c3ccccn3)ccn2)cc1)N1CCOCC1 [GW812171],9
15,CCn1cnc2c(N)ncnc21 [GW345098],1
16,Cl.Nc1ncnc2occ(-c3ccc(NC(=O)Nc4cc(C(F)(F)F)ccc4F)cc3)c12 [SB-707548],5
17,CC(=O)Nc1ccc(COc2ccc(Nc3ccnc4cc(-c5ccccn5)ccc34)cc2)cc1.Cl [GW440148],0
18,Cc1nnc(-c2ccc3occ(-c4ccc(C(C)O)cc4)c3c2)o1 (stereo not drawn),18

row,Structure (SMILES),%Inh [%]
1,Cc1nnc(-c2ccc3ncc(-c4ccc(S(C)=O)cc4)n3c2)o1 (stereo not drawn),27
2,c1ccc(-c2n[nH]cc2-c2ccnc3ccccc23)nc1 [GW271431],20
3,CCCCCc1nc2c(N)ncnc2n1CCCCC [SKF-97255],0
4,CN1c2ccc(CNc3ccc(F)cc3)cc2-c2c(cnn2C)S1(=O)=O,0
5,NCC(NC(=O)c1cc(-c2cn[nH]c2)c(-c2ccnc3[nH]ccc23)s1)c1ccccc1.O=C(O)C(F)(F)F.O=C(O)C(F)(F)F (stereo not drawn) [GSK1325775],59
6,O=C(Nc1n[nH]c2cc(-c3cccc(F)c3)ccc12)C1CC1 [SB-735464],0
7,COc1ccc(COc2cc(-n3cnc4ccccc43)sc2C(N)=O)cc1 [GSK1024304],40
8,CN(C(=O)c1ccc(-c2cc(-c3c[nH]nc3-c3ccccn3)ccn2)cc1)C1CCOCC1 [GW810083],24
9,O=c1cc(N2CCOCC2)nc2n(Cc3cccc(Cl)c3Cl)c(C3CC3)nn12 [GSK2358994],100
10,COc1cc2ncn(-c3cc(OCc4sccc4Cl)c(C(N)=O)s3)c2cc1OC [GSK448459],60
11,CCc1ccnc(/C=C/c2n[nH]c3cc(Sc4ccccc4C(=O)NC)ccc23)c1,6
12,CSc1ccc(-c2cc3ncnc(SCC(=O)O)c3s2)cc1,31
13,COc1ccc(Nc2nccc(N3CCC(NC(=O)Nc4cc(C)ccc4C)C3)n2)cc1 (stereo not drawn) [GSK1379741],0
14,Cc1c(Cn2c(C)nn3c(=O)cc(N4CCOC(C)C4)nc23)cccc1C(F)(F)F (stereo not drawn) [GSK2344444],48
15,O=C1NC(=O)C(N2CCc3ccccc32)=C1c1cccc(Cl)c1 [SB-408010],0
16,Cn1ccc2ncnc(Oc3ccc(NC(=O)Nc4ccncc4)c(Cl)c3)c21,0
17,O=C(NOCC1CC1)c1ccc(F)c(F)c1Nc1ccc(I)cc1Cl,0
18,Cc1ccc(NC(=O)c2ccnc(N3CCN(C)CC3)c2)cc1-c1ccc(C(=O)NCC2CC2)cc1 [GW775604],0

# Tested on: VRK2
# Conditions: concentration: 1 μM, replicates: in singlicate; n = 1
row,Structure (SMILES),%Inh [%]
1,CC(C)(C)n1cnc2c(N)ncnc21 [SKF-97359],100
2,Cc1cccc(Cn2ccn3c(=O)cc(N4CCOCC4)nc23)c1 [GSK2297542],0
3,c1ccc(-c2cc(-c3c[nH]nc3-c3ccccn3)ccn2)cc1 [GW576604],2
4,O=C(Nc1cccc(-c2nn3ncccc3c2-c2ccnc(Nc3cccc(C(F)(F)F)c3)n2)c1)c1c(F)cccc1F [GSK299495],20
5,COc1cc2c(cc1OC[C@@H](O)CO)ncc1c3ccc(C#N)cc3[nH]c21,9
6,N#Cc1ccc(-c2cc(-c3c[nH]nc3-c3ccccn3)ccn2)cc1 [GW693028],13
7,Fc1ccc(-c2ncn(CCCN3CCOCC3)c2-c2ccccn2)cc1 [SB-211742],0
8,COc1ccc(Nc2nccc(N3CCC(NC(=O)Nc4cccc(C(C)=O)c4)C3)n2)cc1 (stereo not drawn) [GSK1379731],95.1
9,Cn1cc(-c2ccc3c(c2)CCN3C(=O)Cc2ccccc2Cl)c2c(N)ncnc21 [GSK2608885],0
10,CNc1ncnc2[nH]ncc12 [SKF-18355],10
11,Cc1cccc(-c2nc(Nc3ccc4ncsc4c3)c3ccccc3n2)n1 [GW867588],0
12,[2H]C([2H])(c1cccc(C(F)(F)F)c1C)n1ccn2c(=O)nc(N3CCOCC3)cc12 [GSK2336394],0
13,Cc1c2ccc(N(C)c3ccnc(Nc4cccc(S(N)(=O)=O)c4)n3)cc2nn1Cc1ccccc1.Cl.Cl [GW787226],0
14,O=C(c1ccc(-c2cc(-c3c[nH]nc3-c3ccccn3)ccn2)cc1)N1CCOCC1 [GW812171],23
15,CCn1cnc2c(N)ncnc21 [GW345098],0
16,Cl.Nc1ncnc2occ(-c3ccc(NC(=O)Nc4cc(C(F)(F)F)ccc4F)cc3)c12 [SB-707548],0
17,CC(=O)Nc1ccc(COc2ccc(Nc3ccnc4cc(-c5ccccn5)ccc34)cc2)cc1.Cl [GW440148],0
18,Cc1nnc(-c2ccc3occ(-c4ccc(C(C)O)cc4)c3c2)o1 (stereo not drawn),0

row,Structure (SMILES),%Inh [%]
1,Cc1nnc(-c2ccc3ncc(-c4ccc(S(C)=O)cc4)n3c2)o1 (stereo not drawn),0
2,c1ccc(-c2n[nH]cc2-c2ccnc3ccccc23)nc1 [GW271431],0
3,CCCCCc1nc2c(N)ncnc2n1CCCCC [SKF-97255],0
4,CN1c2ccc(CNc3ccc(F)cc3)cc2-c2c(cnn2C)S1(=O)=O,0
5,NCC(NC(=O)c1cc(-c2cn[nH]c2)c(-c2ccnc3[nH]ccc23)s1)c1ccccc1.O=C(O)C(F)(F)F.O=C(O)C(F)(F)F (stereo not drawn) [GSK1325775],0
6,O=C(Nc1n[nH]c2cc(-c3cccc(F)c3)ccc12)C1CC1 [SB-735464],23
7,COc1ccc(COc2cc(-n3cnc4ccccc43)sc2C(N)=O)cc1 [GSK1024304],0
8,CN(C(=O)c1ccc(-c2cc(-c3c[nH]nc3-c3ccccn3)ccn2)cc1)C1CCOCC1 [GW810083],100
9,O=c1cc(N2CCOCC2)nc2n(Cc3cccc(Cl)c3Cl)c(C3CC3)nn12 [GSK2358994],0
10,COc1cc2ncn(-c3cc(OCc4sccc4Cl)c(C(N)=O)s3)c2cc1OC [GSK448459],5
11,CCc1ccnc(/C=C/c2n[nH]c3cc(Sc4ccccc4C(=O)NC)ccc23)c1,13
12,CSc1ccc(-c2cc3ncnc(SCC(=O)O)c3s2)cc1,0
13,COc1ccc(Nc2nccc(N3CCC(NC(=O)Nc4cc(C)ccc4C)C3)n2)cc1 (stereo not drawn) [GSK1379741],0
14,Cc1c(Cn2c(C)nn3c(=O)cc(N4CCOC(C)C4)nc23)cccc1C(F)(F)F (stereo not drawn) [GSK2344444],0
15,O=C1NC(=O)C(N2CCc3ccccc32)=C1c1cccc(Cl)c1 [SB-408010],0
16,Cn1ccc2ncnc(Oc3ccc(NC(=O)Nc4ccncc4)c(Cl)c3)c21,0
17,O=C(NOCC1CC1)c1ccc(F)c(F)c1Nc1ccc(I)cc1Cl,0
18,Cc1ccc(NC(=O)c2ccnc(N3CCN(C)CC3)c2)cc1-c1ccc(C(=O)NCC2CC2)cc1 [GW775604],17

# — article PMC5540273 (PLoS ONE, 2017)
